Assay outcomes deposited in PubChem by several laboratories.
Gli-Sufu block: blocks Gli-Sufu signaling in a luciferase reporter | Sufu-KO-LIGHT fibroblasts, Gli luciferase reporter luminescence | inhibition, % at 5 µM | 340,000 compounds, 0.74% hits | AID 588413;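 active means inhibition above about 55%, limit read from the data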;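 further: 0% = DMSO-treated cells and 100% = wells with medium but no cells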
HIV Env fusion: blocks HIV Env-driven cell-cell fusion. HeLa-JRFL Env/CEM21 cell fusion, luciferase. AID 651610. 360,000 compounds, 1.1% hits. inhibition, % at 12.3 µM;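 active means mean replicate inhibition score of at least 50 and every replicate individually at or above 50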;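 further: 0% = plate neutral controls and 100% = maraviroc near 300 nM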
GalR3 antagonist: antagonists of human GalR3; inhibition, % at 3 µM; 360,000 compounds, 0.44% hits; HEK293 GalR3-CNG cAMP membrane potential fluorescence; galR3 body fused to GalR1 C-terminus; O60755;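 active means inhibition above the screen-wide average plus 3 SD, cut at about 13% in these data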;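 further: forskolin and galanin both at EC90 stimulate the cells; cAMP rise reported by CNG channel membrane potential dye signal; 0% = forskolin plus galanin with DMSO and 100% = forskolin alone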
Target sequence (O60755 1-299 limits assumed): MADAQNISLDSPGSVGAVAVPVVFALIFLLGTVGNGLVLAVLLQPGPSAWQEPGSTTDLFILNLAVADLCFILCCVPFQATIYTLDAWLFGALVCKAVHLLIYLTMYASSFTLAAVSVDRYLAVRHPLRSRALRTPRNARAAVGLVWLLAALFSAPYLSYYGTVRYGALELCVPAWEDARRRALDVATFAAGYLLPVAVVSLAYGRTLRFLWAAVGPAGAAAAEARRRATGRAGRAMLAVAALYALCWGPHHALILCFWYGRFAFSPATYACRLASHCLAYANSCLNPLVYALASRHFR
aDG glyco up: increases alpha dystroglycan glycosylation. Pro5-aDG cells, alpha-DG glycosylation AlphaScreen (IIH6); 0% Pro5, 100% B10-LARGE cell signal. activation, % at 10 µM. 360,000 compounds, 0.22% hits. AID 624168;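 active means activation of at least 8% versus controls, or a plate z-score of at least 8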;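 further: Pro5 are CHO cells carrying HIG-tagged alpha-DG that lacks glycosylation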
COUP-TFII inh: NR2F2 (human) inhibition, primary screen; HEK293T NGFI-A luciferase reporter, luminescence; inhibition, % at 8.6 µM; 370,000 compounds, 0.7% hits; AID 686940;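 active means inhibition above a per-plate cutoff, mean inhibition of test wells between control levels plus 3 SD, cut at about 38% in these data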;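 further: cells cotransfected with COUP-TFII expression vector driving the NGFI-A reporter; 0% = median of COUP-TF2 test wells and 100% = reporter-only cells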
Target sequence (P24468 whole entry, looked up): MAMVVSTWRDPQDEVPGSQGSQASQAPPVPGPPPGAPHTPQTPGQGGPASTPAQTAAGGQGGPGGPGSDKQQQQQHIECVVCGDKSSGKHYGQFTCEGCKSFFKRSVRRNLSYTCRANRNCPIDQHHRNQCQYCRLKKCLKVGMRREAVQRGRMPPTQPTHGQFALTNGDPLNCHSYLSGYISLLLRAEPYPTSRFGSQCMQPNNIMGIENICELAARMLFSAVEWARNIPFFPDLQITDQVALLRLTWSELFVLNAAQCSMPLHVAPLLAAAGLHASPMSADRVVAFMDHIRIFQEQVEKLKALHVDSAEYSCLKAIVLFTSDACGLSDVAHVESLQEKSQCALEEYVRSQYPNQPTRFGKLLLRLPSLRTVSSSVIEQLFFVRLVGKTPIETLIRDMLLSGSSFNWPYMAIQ
Starred values were filed as active, the others as inactive; x = no result given; ! = repeats disagree; [ ] = remark or other dose. Compounds with a hit are over-represented: about 2.1% of the library has one in this group of screens.

SMILES	Gli-Sufu block	HIV Env fusion	GalR3 antagonist	aDG glyco up	COUP-TFII inh
Clc1ccc(CSc2nnc(-c3ccncc3)o2)cc1	-11.7	63.3*	-0.4	0.2	30.4
C[C@@H]1CN([C@H](C)CO)C(=O)c2cc(C#C[C@@H](C)O)cnc2O[C@@H]1CN(C)C(=O)Cc1ccccn1	x	0.1[16.7 µM]	x	x	x
Cn1nc(C(C)(C)C)cc1C(=O)N1CCCCC1c1cc(C(=O)NCc2ccccc2)no1 (stereo not given)	x	-15.4	-9.4	1.4	27.7
C=CCNC(=O)/C(C#N)=C/c1c(N(Cc2ccccc2)Cc2ccccc2)nc2ccccn2c1=O	7.8	23.4	-5.2	-0.4	20.1
CCC(C)N(C(=O)COC(=O)c1cc([N+](=O)[O-])ccc1N)C1CCS(=O)(=O)C1 (stereo not given)	-6.3	70.5*	-4.5	-0.3	-13.3
COc1ccc(NC(=O)N(C)C[C@H]2OCCCC[C@H](C)Oc3ccc(NS(=O)(=O)c4ccc(F)cc4)cc3C(=O)N([C@@H](C)CO)C[C@@H]2C)cc1	x	2.6[16.7 µM]	x	x	x
Cc1oc2c(c1C(=O)O)C(=O)c1ccccc1C2=O	-2.7	-11.9	0.8	1.1	3.4
CO[C@@H]1CN(C)C(=O)c2cc(NC(=O)C3CC3)ccc2OC[C@H](C)N(CCC(F)(F)F)C[C@@H]1C	x	-1.4[16.7 µM]	x	x	x
C[C@H]1CN([C@@H](C)CO)C(=O)Cc2cc(NC(=O)C3CCCCC3)ccc2O[C@@H]1CN(C)S(=O)(=O)c1cccs1	x	14.3[16.7 µM]	x	x	x
CC(C)NC(=O)NCC[C@@H]1CC[C@@H](NC(=O)Nc2ccccc2)[C@H](CO)O1	x	13.9[16.7 µM]	x	x	x
COc1ccc(Cn2c(=O)[nH]c3cc(C(=O)N4CCN(c5ccccc5OC)CC4)ccc3c2=O)cc1	30.4	x	x	0.5	x
COC(=O)c1cc(C)nc2c1C(=O)C(=O)C=C2N1CCOCC1	10.4	-1.0	-13.6	0.2	41.7*
CCCOc1ccc(OCCN2CCCC(C)C2)cc1 (stereo not given)	16.6	-53.3	0.9	0.3	-3.7
CN1C(=O)c2cc(NC(=O)C3CCOCC3)ccc2OC[C@H]2O[C@@H](CC(=O)NC3CCCC3)CC[C@@H]21	x	2.8[16.7 µM]	x	x	x
COCCn1c(=O)[nH]c2cc(C(=O)N3CCN(Cc4ccc5c(c4)OCO5)CC3)ccc2c1=O	-3.5	18.8	-7.4	0.0	-22.5
O=P(c1ccccc1)(c1ccccc1)C(c1ccccn1)P(=O)(c1ccccc1)c1ccccc1	-0.7	66.4*	-6.3	0.0	8.0
C[C@H](CO)N1C[C@H](C)[C@@H](CN(C)C(=O)Cc2ccccc2)OCCCC[C@H](C)Oc2ccc(NC(=O)CCC(F)(F)F)cc2C1=O	x	-2.8[16.7 µM]	x	x	x
COc1ccc(S(=O)(=O)Nc2ccc3c(c2)CC(=O)N([C@@H](C)CO)C[C@@H](C)[C@@H](CN(C)S(=O)(=O)c2ccccc2)O3)cc1	x	7.7[16.7 µM]	x	x	x
COc1ccc(C(CNC(=O)c2ccc(Cl)c(S(=O)(=O)N3CCCC3)c2)N2CCCC2)cc1 (stereo not given)	17.5	-7.4	-7.3	0.1	-10.6
COC(=O)C1(C(=O)OC)C[C@H](c2ccc(OC)cc2)N(Cc2ccccc2OC)[C@@H]1c1cccs1	x	91.9*	1.5	0.1	-8.3
Cc1ccccc1NC(=S)c1nc2ccccc2[nH]1	-8.8	-81.8	-7.6	-0.3	-25.0
Cc1ccc(C(=O)NCc2ccccn2)cc1S(=O)(=O)N1CCCCC1	-14.6	90.2*	-4.1	0.2	8.6
C[C@H](CO)N1C[C@H](C)[C@@H](CN(C)Cc2ccc3c(c2)OCO3)Oc2ccc(NC(=O)CCCN(C)C)cc2CC1=O	x	-4.8[16.7 µM]	x	x	x
CCCC(=O)NC(=S)Nc1cccc(Cl)c1N1CCCCC1	-0.8	26.0	-8.6	0.0	-22.8
CCC(=O)Nc1ccc2c(c1)C(=O)N(C)C[C@@H](OC)[C@@H](C)CN(C(=O)c1cccnc1)[C@H](C)CO2	x	6.8[16.7 µM]	x	x	x
SMILES	Gli-Sufu block	HIV Env fusion	GalR3 antagonist	aDG glyco up	COUP-TFII inh
CC1CCN(c2ccccc2NC(=O)c2cc([N+](=O)[O-])ccc2N2CCOCC2)CC1	14.4	60.2*	-1.5	0.1	-0.3
Cc1ccc(N(C(=O)Cc2c[nH]c3ccccc23)C(C(=O)NC2CCCCC2)c2ccco2)cc1 (stereo not given)	6.4	84.2*	-6.0	-0.2	12.6
Cc1cccc(NC(=O)CSCC(=O)Nc2cc(Cl)ccc2N2CCOCC2)c1	11.2	71.8*	-2.0	0.0	-1.4
Cc1ccc(Cc2c(-c3cccc(Cl)c3)nc3ccc(C)cn23)cc1	x	61.8*	-5.5	0.3	-14.4
CC[C@]12c3[nH]c4ccc(OC)cc4c3CCN1C(=O)C(CC(=O)NCC13CC4CC(CC(C4)C1)C3)C[C@@H]2C(=O)N1CCN(C(=O)C2CC2)CC1 (stereo not given in full)	-1.4	69.9*	-4.1	0.0	-1.5
CC(C)C#Cc1cnc2c(c1)C(=O)N([C@@H](C)CO)C[C@H](C)[C@@H](CN(C)C(=O)c1ccccn1)O2	x	5.0[16.7 µM]	x	x	x
CCc1csc(N2[C@H](CO)[C@@H](c3ccc(-c4ccc(F)cc4)cc3)[C@@H]2C#N)n1	x	9.3[16.7 µM]	x	x	x
CO[C@@H]1CN(C)C(=O)c2ccc(NC(=O)NC(C)C)cc2OC[C@H](C)N(C(=O)CC2CC2)C[C@@H]1C	x	6.8[16.7 µM]	x	x	x
Cc1ccc(-c2cnc3c(Nc4cccc(OC(F)(F)C(F)F)c4)nccn23)cc1	x	60.9*	-6.7	0.7	1.9
COc1ccc(CCNc2ccncn2)cc1	36.5	56.0*	-5.6	1.5	20.3
C[C@@]12C(=O)N(Cc3ccccc3)CC(=O)N1[C@H]1c3cc(Cl)ccc3OC[C@@H]1[C@@H]2c1ccccc1	4.0	61.1*	-0.8	0.3	1.3
CCc1nc2ccccc2c(C(=O)OCC(=O)N2CC(C)OC(C)C2)c1C (stereo not given)	2.0	64.4*	-3.5	-0.1	-5.1
O=C(c1ccc2c(c1)OCO2)N(CC1CCCO1)C1(C(=O)NC2CCCCC2)CCCCC1 (stereo not given)	2.9	135.0*	-7.0	0.0	-2.8
O=S(=O)(N[C@@H]1CC[C@H](CCn2cc(-c3cccc(F)c3)nn2)O[C@@H]1CO)c1ccccc1	x	20.9[16.7 µM]	x	x	x
COc1ccc2c3c([nH]c2c1)[C@H](CO)NCC31CN(C(=O)C2CC2)C1	x	-14.0[16.7 µM]	x	x	x
CC(C)NC(=O)N(C)C[C@H]1Oc2cc(C#CCN(C)C)ccc2S(=O)(=O)N([C@@H](C)CO)C[C@H]1C	x	-16.2[16.7 µM]	x	x	x
C[C@@H]1CN([C@H](C)CO)S(=O)(=O)c2ccc(C#CC3CC3)cc2O[C@@H]1CN(C)C(=O)c1cnccn1	x	6.4[16.7 µM]	x	x	x
COC(=O)[C@]12CCCCC=C1N(CCC1=CCCCC1)C(=O)[C@H](CC(=O)NCc1ccc(OC)c(OC)c1)C2	x	80.3*	-5.3	0.1	6.9
O=C(C[C@@H]1C/C=C/CC[C@@H](Cc2ccc(F)cc2)C(=O)O[C@H](c2ccccc2)CNC1=O)NCCO	-10.6	83.0*	-1.0	0.3	-13.2
CCOc1cc(-c2c(C#N)c(=O)[nH]c3c2c(C)nn3-c2ccc(F)cc2)ccc1O	2.9	56.8*	-1.6	-0.3	7.7
Nc1nonc1C(=O)NCCNCc1c(OCc2ccccc2F)ccc2ccccc12	3.7	103.1*	-13.6	1.6	17.1
